Reference: PubChem BioAssay (Tox21)
Inconclusive results are not listed. The source made the active and inactive calls. Unless noted, calls come from the whole dose curve; as a rule, active = well fitted curve in the direction sought with a large enough effect in the repeat runs; inconclusive = weak or mixed curves; inactive = no such curve, though single readings can be large; an effect the other way counts as inactive or inconclusive.

Key:
[1] = target: Retinoic acid receptor RXR-alpha (Homo sapiens) (UniProt P19793); experiment: qHTS assay to identify small molecule agonists of the RXR signaling pathway (AID 1159527; calls by dose curve; note: nearly all actives have a fitted effect of over 35% in size)
In short: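 GeneBLAzer RXR-alpha-UAS-bla HEK 293T cells in medium with 2% charcoal-stripped FBS, pre-incubated 5 hr at 37 C, then exposed to compounds 16 hr. Beta-lactamase reporter read by FRET substrate, 2 hr room temperature, 460/530 nm emission.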

[2] = qHTS assay to identify small molecule agonists of the RXR signaling pathway - cell viability counter screen (AID 1159529); note: series mostly up to about 77 µM; nearly all actives have a fitted effect of over 50% in size
In short: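 RXR-alpha-UAS-bla HEK 293T cells in medium with 2% charcoal-stripped FBS were preincubated 5 hr, then exposed to compounds for 16 hr at 37 C. Viability was read as CellTiter-Glo luminescence after 30 min at room temperature.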

[3] = qHTS assay to identify small molecule antagonists of the retinoid acid receptor (RAR) signaling pathway - cell viability counter screen (AID 1159551); note: nearly all actives have a fitted effect of over 35% in size
In short: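 Cells (C3RL4) are plated, incubated overnight, dosed with compound in DMSO, then given retinol at 1 uM final. After 6 h at 37 C, CellTiter-Glo is added and luminescence read following 30 min at room temperature.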

[4] = qHTS assay to identify small molecule antagonists of the estrogen related receptor (ERR) signaling pathway from Tox21 library - cell viability counter screen (AID 1224834); note: nearly all actives have a fitted effect of over 30% in size
In short: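 ERR cells, 2,000/well; 6 h settle at 37 C/5% CO2; pin-tool compound transfer in DMSO; 17.5 h at 37 C; CellTiter-Fluor, 30 min; fluorescence intensity.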

[5] = target: Luciferin 4-monooxygenase (Photinus pyralis) (UniProt P08659); experiment: qHTS assay to identify small molecule inhibitors of firefly luciferase (AID 1224835); note: series mostly up to about 120 µM; nearly all actives have a fitted effect of over 25% in size
In short: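 Biochemical qHTS: compounds run as interplate titrations against purified firefly enzyme, with D-luciferin and ATP each at its KM concentration. Light output recorded by CCD imaging.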

[6] = qHTS assay to identify small molecule agonists of the constitutive androstane receptor (CAR) signaling pathway - cell viability counter screen (AID 1224836); note: series mostly up to about 92 µM; nearly all actives have a fitted effect of over 45% in size
In short: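 HepG2 cells stably carrying hCAR and a CYP2B6-2.2kb reporter were plated 4 h, then given compounds at 15 concentrations plus PK11195 (final 0.75 uM). After 23 h at 37 C, viability was read by CellTiter-Fluor fluorescence.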

[7] = qHTS assay to identify small molecule antagonists of the constitutive androstane receptor (CAR) signaling pathway - cell viability counter screen (AID 1224837); note: series mostly up to about 92 µM; nearly all actives have a fitted effect of over 45% in size
In short: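 Viability was measured with CellTiter-Fluor in a HepG2 line carrying stably transfected hCAR and a CYP2B6-2.2kb construct. Cells were exposed for 23 hr at 37 C to 15 compound concentrations with 50 nM CITCO as agonist.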

[8] = target: Nuclear receptor subfamily 1 group I member 3 (Homo sapiens) (UniProt Q14994); experiment: qHTS assay to identify small molecule antagonists of the constitutive androstane receptor (CAR) signaling pathway (AID 1224838); note: nearly all actives have a fitted effect of over 40% in size
In short: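 Antagonist mode used CITCO at a final 50 nM to activate CAR in human hepatoma HepG2 cells carrying stable hCAR and a 2.2 kb CYP2B6 promoter-luciferase construct. Compounds were tested at 15 concentrations over 24 h, with luminescence as the end point.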

[9] = target: Nuclear receptor subfamily 1 group I member 3 (Homo sapiens) (UniProt Q14994); experiment: qHTS assay to identify small molecule agonists of the constitutive androstane receptor (CAR) signaling pathway (AID 1224839); note: series mostly up to about 92 µM; nearly all actives have a fitted effect of over 15% in size
In short: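 HepG2 cells stably expressing hCAR and a CYP2B6-2.2kb luciferase reporter were treated with compounds at 15 concentrations plus 0.75 uM PK11195 (final) for 24 h at 37 C; luminescence was read after ONE-Glo addition.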

[10] = qHTS assay to identify small molecule antagonists of the estrogen related receptor signaling pathway with the pleiotropic PPARgamma coactivator (PGC) from Tox21 10K library - cell viability counter screen (AID 1224840; active = well fitted cell-killing curve with a large enough effect in the repeat runs, not every such curve was filed as active; note: nearly all actives have a fitted effect of over 40% in size)
In short: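 Multiplexed viability counter screen in the PGC/ERR cell line: cells treated with DMSO-dissolved compounds for 17.5 hours at 37 C, then viability measured as CellTiter-Fluor fluorescence.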

[11] = qHTS assay to identify small molecule antagonists of the estrogen related receptor signaling pathway with the pleiotropic PPARgamma coactivator (PGC) from Tox21 10K library (AID 1224841; call rule not given here; note: series mostly up to about 92 µM; actives are mostly falling curves and most rising ones were filed inactive; nearly all actives have a fitted effect of over 50% in size)
In short: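 Steps: plate 2,000 PGC/ERR cells per well; incubate 6 h at 37 C with 5% CO2; transfer compounds from DMSO stocks by pin tool; incubate 18 h at 37 C; add One-Glo; measure luminescence 30 min later.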

[12] = qHTS assay to identify small molecule agonists of the estrogen related receptor signaling pathway with the pleiotropic PPARgamma coactivator (PGC) from Tox21 10K library (AID 1224842); note: nearly all actives have a fitted effect of over 15% in size
In short: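 PGC/ERR reporter cell line, 2,000 cells per well, incubated 6 h at 37 C before 23 nL compound in DMSO was added. After 18 h at 37 C, One-Glo luminescence read following 30 min at room temperature.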

[13] = target: Thyrotropin receptor (Homo sapiens) (UniProt P16473); experiment: qHTS assay to identify small molecule agonists of the thyroid stimulating hormone receptor (TSHR) signaling pathway (AID 1224843; calls by dose curve; note: nearly all actives have a fitted effect of over 45% in size)
In short: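 HEK293/TSHR, 800 cells/well; cpd 30 min RT; add cAMP-d2 + anti-cAMP-cryptate, 1 h RT; fluorescence read on plate reader. 15-pt titration, n=3.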
% is set by controls: 0 for no effect and ±100 for the full control effect.

Sequence of Nuclear receptor subfamily 1 group I member 3 (Homo sapiens) (Q14994 whole entry, looked up): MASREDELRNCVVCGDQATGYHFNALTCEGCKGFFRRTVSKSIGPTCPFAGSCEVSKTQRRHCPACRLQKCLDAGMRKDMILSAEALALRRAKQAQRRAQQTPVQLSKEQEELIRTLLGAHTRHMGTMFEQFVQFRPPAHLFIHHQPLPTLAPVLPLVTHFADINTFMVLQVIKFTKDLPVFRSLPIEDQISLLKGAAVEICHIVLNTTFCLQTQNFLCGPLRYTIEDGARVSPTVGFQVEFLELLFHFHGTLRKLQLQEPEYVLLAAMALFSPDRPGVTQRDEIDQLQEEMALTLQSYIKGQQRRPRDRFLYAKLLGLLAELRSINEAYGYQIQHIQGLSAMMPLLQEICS
Sequence of Luciferin 4-monooxygenase (Photinus pyralis) (P08659 whole entry, looked up): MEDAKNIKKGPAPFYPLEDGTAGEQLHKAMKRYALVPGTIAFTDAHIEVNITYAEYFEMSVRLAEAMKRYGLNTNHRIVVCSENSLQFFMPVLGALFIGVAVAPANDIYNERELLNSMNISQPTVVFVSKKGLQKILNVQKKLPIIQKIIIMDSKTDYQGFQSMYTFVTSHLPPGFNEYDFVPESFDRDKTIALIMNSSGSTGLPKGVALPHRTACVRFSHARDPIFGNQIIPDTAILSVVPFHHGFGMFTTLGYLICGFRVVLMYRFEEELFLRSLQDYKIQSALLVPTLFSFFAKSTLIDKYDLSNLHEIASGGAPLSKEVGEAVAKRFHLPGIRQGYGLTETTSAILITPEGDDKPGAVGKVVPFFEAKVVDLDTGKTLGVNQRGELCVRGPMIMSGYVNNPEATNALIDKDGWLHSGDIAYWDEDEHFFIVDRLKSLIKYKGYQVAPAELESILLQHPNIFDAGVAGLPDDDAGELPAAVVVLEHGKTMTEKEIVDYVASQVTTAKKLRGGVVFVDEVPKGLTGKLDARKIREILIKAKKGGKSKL
Sequence of Retinoic acid receptor RXR-alpha (Homo sapiens) (P19793 whole entry, looked up): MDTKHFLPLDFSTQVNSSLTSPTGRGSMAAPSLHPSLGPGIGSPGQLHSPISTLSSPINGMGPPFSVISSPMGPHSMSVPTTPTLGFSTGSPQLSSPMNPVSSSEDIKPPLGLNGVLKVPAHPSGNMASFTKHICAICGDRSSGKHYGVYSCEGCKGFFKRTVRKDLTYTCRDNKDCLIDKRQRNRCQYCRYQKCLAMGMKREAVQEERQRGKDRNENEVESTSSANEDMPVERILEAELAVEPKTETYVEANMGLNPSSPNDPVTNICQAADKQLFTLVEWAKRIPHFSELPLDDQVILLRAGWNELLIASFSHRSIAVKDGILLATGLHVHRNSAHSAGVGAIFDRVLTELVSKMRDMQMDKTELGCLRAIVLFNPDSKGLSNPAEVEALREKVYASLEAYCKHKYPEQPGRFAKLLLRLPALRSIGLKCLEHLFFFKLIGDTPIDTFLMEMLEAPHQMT
Sequence of Thyrotropin receptor (Homo sapiens) (P16473 whole entry, looked up): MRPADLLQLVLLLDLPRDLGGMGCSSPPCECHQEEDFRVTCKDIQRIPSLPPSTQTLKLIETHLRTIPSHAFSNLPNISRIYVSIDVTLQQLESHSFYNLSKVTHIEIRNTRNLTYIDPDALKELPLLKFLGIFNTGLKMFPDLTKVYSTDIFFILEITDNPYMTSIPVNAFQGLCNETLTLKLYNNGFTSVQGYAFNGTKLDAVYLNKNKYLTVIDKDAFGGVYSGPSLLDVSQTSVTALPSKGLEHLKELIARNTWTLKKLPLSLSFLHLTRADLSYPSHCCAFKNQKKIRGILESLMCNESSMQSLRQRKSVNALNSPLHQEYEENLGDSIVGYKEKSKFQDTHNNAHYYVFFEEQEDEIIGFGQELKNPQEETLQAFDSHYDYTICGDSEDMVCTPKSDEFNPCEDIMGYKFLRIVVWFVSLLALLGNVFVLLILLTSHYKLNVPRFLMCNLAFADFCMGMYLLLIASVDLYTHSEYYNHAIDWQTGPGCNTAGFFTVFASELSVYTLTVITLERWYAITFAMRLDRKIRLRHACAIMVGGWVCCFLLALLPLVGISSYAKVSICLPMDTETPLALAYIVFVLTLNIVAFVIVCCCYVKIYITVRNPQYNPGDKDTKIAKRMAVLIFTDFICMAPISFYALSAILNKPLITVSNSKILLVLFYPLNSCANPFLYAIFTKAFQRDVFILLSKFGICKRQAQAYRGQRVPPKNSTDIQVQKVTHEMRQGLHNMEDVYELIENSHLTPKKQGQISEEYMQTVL

CCS(=O)(=O)C(C)(C)S(=O)(=O)CC
inactive: Potency [1] | Potency [2] | Potency [3] | Potency [4] | Potency [5] | Potency [6] | Potency [7] | Potency [8] | Potency [9] | Potency [10] | Potency [11] | outcome [12] | Potency [13]

N#CCCC#N
inactive: Potency [1] | Potency [2] | Potency [3] | Potency [4] | Potency [5] | Potency [6] | Potency [7] | Potency [10]

CNC(=O)O/N=C(\C)SC
inactive: Potency [1] | Potency [2] | Potency [3] | Potency [4] | Potency [5] | Potency [6] | Potency [7] | Potency [10] | Potency [13]

CCSC(=O)N(CC)C1CCCCC1
inactive: Potency [1] | Potency [2] | Potency [3] | Potency [4] | Potency [5] | Potency [6] | Potency [7] | Potency [10] | Potency [13]

CCCSC(=O)N(CCC)CCC
inactive: Potency [1] | Potency [2] | Potency [3] | Potency [4] | Potency [5] | Potency [6] | Potency [7] | Potency [8] | Potency [9] | Potency [10] | Potency [13]

O=NN1CCCCC1
inactive: Potency [1] | Potency [2] | Potency [3] | Potency [4] | Potency [5] | Potency [6] | Potency [7] | Potency [8] | Potency [9] | Potency [10] | Potency [13]

OCCBr
inactive: Potency [1] | Potency [2] | Potency [3] | Potency [4] | Potency [5] | Potency [6] | Potency [7] | Potency [10] | Potency [13]

CCOC(=O)C(c1c(O)c2ccccc2oc1=O)c1c(O)c2ccccc2oc1=O
inactive: Potency [1] | Potency [2] | Potency [3] | Potency [4] | Potency [6] | Potency [7] | Potency [9] | Potency [10] | Potency [13]

CC(=O)C(Cl)Cl
inactive: Potency [1] | Potency [2] | Potency [3] | Potency [4] | Potency [5] | Potency [6] | Potency [7] | Potency [8] | Potency [9] | Potency [10] | Potency [11] | outcome [12] | Potency [13]

CCN(Cc1ccc(Cl)nc1)/C(=C/[N+](=O)[O-])NC
inactive: Potency [1] | Potency [2] | Potency [3] | Potency [4] | Potency [5] | Potency [6] | Potency [7] | Potency [8] | Potency [9] | Potency [10] | Potency [13]

Cc1coc2c1CCC(C)C2 (configuration not stated)
inactive: Potency [1] | Potency [2] | Potency [3] | Potency [4] | Potency [5] | Potency [6] | Potency [7] | Potency [8] | Potency [10] | Potency [13]

Nc1ccccc1Cl
inactive: Potency [1] | Potency [2] | Potency [3] | Potency [4] | Potency [5] | Potency [6] | Potency [7] | Potency [8] | Potency [9] | Potency [10] | Potency [13]

Fc1cc(Br)ccc1CBr
inactive: Potency [1] | Potency [2] | Potency [3] | Potency [4] | Potency [5] | Potency [6] | Potency [7] | Potency [8] | Potency [9] | Potency [10] | Potency [13]

COCC(=O)N(c1c(C)cccc1C)N1CCOC1=O
inactive: Potency [1] | Potency [2] | Potency [3] | Potency [4] | Potency [5] | Potency [6] | Potency [7] | Potency [8] | Potency [9] | Potency [10] | Potency [11] | outcome [12]

O=C(O)c1ccc2[nH]cc(CCCCN3CC=C(c4ccccc4)CC3)c2c1
inactive: Potency [1] | Potency [2] | Potency [3] | Potency [4] | Potency [5] | Potency [6] | Potency [7] | Potency [8] | Potency [9] | Potency [10] | Potency [13]

Cc1ncc2n1-c1ccc(Cl)cc1C(c1ccccc1F)=NC2
inactive: Potency [1] | Potency [2] | Potency [3] | Potency [4] | Potency [5] | Potency [6] | Potency [7] | Potency [8] | Potency [9] | Potency [10] | Potency [11] | Potency [13]

CCCCP(CCCC)CCCC
inactive: Potency [1] | Potency [2] | Potency [3] | Potency [4] | Potency [5] | Potency [6] | Potency [7] | Potency [10] | Potency [13]

COc1cc(OC)nc(Sc2cccc(Cl)c2C(=O)O)n1
inactive: Potency [1] | Potency [2] | Potency [3] | Potency [4] | Potency [5] | Potency [6] | Potency [7] | Potency [8] | Potency [9] | Potency [10] | Potency [11] | outcome [12] | Potency [13]

CC1=C(C(=O)O)N2C(=O)[C@@H](N)[C@H]2SC1
inactive: activation [1] 0.217% [at 15.8 µM] | activity change, negative = cytotoxicity [2] 1.45% [at 15.8 µM] | activity change, negative = cytotoxicity [3] -0.0172% [at 19 µM] | viability change, negative = cytotoxic [4] 3.67% [at 19 µM] | activity change, negative = inhibition [5] -0.398% [at 23.6 µM] | viability change, negative = cytotoxic [6] 4.01% [at 19 µM] | activity change, negative = cytotoxicity [7] 0.992% [at 19 µM] | activity, negative = inhibition [8] 17.2% [at 19 µM] | activation [9] -1.84% [at 19 µM] | activity, negative = inhibition [11] 1.75% [at 19 µM] | activation [12] 0.483% [at 19 µM] | activation [13] 0.53% [at 19 µM]

O=C1CN=C(c2ccccc2)c2cc([N+](=O)[O-])ccc2N1
inactive: Potency [1] | Potency [2] | Potency [3] | Potency [4] | Potency [5] | Potency [6] | Potency [7] | Potency [10] | Potency [11] | Potency [13]

COc1cc(OC)nc(Oc2cccc(Oc3nc(OC)cc(OC)n3)c2C(=O)O)n1
inactive: Potency [1] | Potency [2] | Potency [3] | Potency [4] | Potency [5] | Potency [6] | Potency [7] | Potency [8] | Potency [9] | Potency [10]

COc1cc(OC)nc(NC(=O)NS(=O)(=O)c2ncccc2C(=O)N(C)C)n1
inactive: Potency [1] | Potency [2] | Potency [3] | Potency [4] | Potency [5] | Potency [6] | Potency [7] | Potency [8] | Potency [9] | Potency [10] | Potency [13]

CCC(Cl)[N+](=O)[O-] (configuration not stated)
inactive: Potency [1] | Potency [2] | Potency [3] | Potency [4] | Potency [5] | Potency [6] | Potency [7] | Potency [8] | Potency [9] | Potency [11] | outcome [12] | Potency [13]

NC1=NC(=O)C(c2ccccc2)O1 (configuration not stated)
inactive: Potency [1] | Potency [2] | Potency [3] | Potency [4] | Potency [5] | Potency [6] | Potency [7] | Potency [9] | Potency [10] | Potency [13]
